Active and inactive are the calls of the source.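 Rule for the calls, unless noted: active = NADPH fluorescence slope more negative than the mean of all samples by about 3 SD, 99.7% confidence; inactive = the rest.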
Assays:
[1] = inhibitors of TNFa-induced NFkB p65 translocation, primary screen, imaging, HUVEC, MLSMR starter and 10KST1 sets (AID 438;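 active = inhibition above 20% together with a positive visual image hit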;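 note: compound added about 3h40 before a 20 min TNFalpha stimulation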;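 for inhibition: signal is the nuclear over cytoplasmic p65 intensity ratio per well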); details: HUVEC TNFa-induced p65 nuclear translocation; cell count: measured here: nuclei count (cytotoxicity indicator), at 2.08 µM; inhibition: at 2 µM, stronger effect = higher value, 0% TNFa-plus-vehicle, 100% no-TNFa wells
[2] = inhibitors of mutant huntingtin aggregation, primary screen, imaging, exon1htt(103Q)mCFP cells, high-content imaging (AID 483;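 active = visual image review flags a hit and inhibition of aggregation exceeds 20%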;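 note: compound exposure lasted 3 days before fixation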;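 for nuclei count: percent of the per-plate median nuclei count of sample wells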); details: exon1htt(103Q)mCFP cell line, aggregate imaging, at 2 µM; inhibition of aggregation: stronger effect = higher value; nuclei count: measured here: cell count, toxicity
[3] = inhibitors of E-selectin induction by TNFa, primary screen, imaging, HUVEC, immunofluorescence, MLSMR starter and 10KST1 sets (AID 487;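 active = visually confirmed hit in the image check and inhibition above 20%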;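 for inhibition: signal is fraction of cell area covered by stained E-selectin grains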;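 for nuclei count: 100% = median nuclei count of all wells on the same plate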); details: HUVEC TNFalpha-induced E-selectin immunofluorescence imaging, at 2 µM; inhibition: stronger effect = higher value; nuclei count: measured here: cell number, toxicity
[4] = target: Voltage-gated potassium channel subunit beta-2 (Rattus norvegicus) (UniProt P62483); experiment: KvBeta enzyme negative modulators, primary screen, biochemical, NADPH fluorescence (AID 622;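 active = fluorescence slope higher than the sample average by over 3 SD, cut at about -0.22 in these data, passing the limit was not always enough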;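 note: slope of raw intensity against log time taken from 70 to 1610 s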); details: recombinant KvBeta, 4-cyanobenzaldehyde reduction, at 10 µM, stronger effect = higher value
[5] = target: Voltage-gated potassium channel subunit beta-2 (Rattus norvegicus) (UniProt P62483); experiment: KvBeta positive modulators, primary screen, biochemical, NADPH fluorescence (AID 623); details: Recombinant KvBeta, NADPH fluorescence decrease slope, 10 min; at 10 µM; stronger effect = lower value;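 note: fluorescence intensity change per second fitted from 20 to 320 s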
[6] = target: Alpha-2C adrenergic receptor (Homo sapiens) (UniProt P18825); experiment: modulators of alpha2C/GIRK thallium flux, primary screen, cell-based, HEK293 alpha2C/GIRK1/2 (AID 624;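 active = fluorescence slope after compound addition differing from the mean of all screened samples at 99.7% confidence, in either direction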;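 note: slope of fluorescence ratio to pre-addition baseline per second over 15 to 24 s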); details: thallium flux BTC fluorescence, at 10 µM, actives lie on both sides
[7] = inhibitors of Sendai virus-induced IRF3 signaling, primary screen, TLR/RLR signaling modifier project, cell-based, Sendai virus stimulus, luciferase, 10K MLSCN set (AID 602276;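 active = inhibition at or above 50% at 10 µM; inactive = inhibition below 50%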;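 note: firefly luciferase from ISG56 promoter only with Renilla not read in this screen; 0% = Sendai virus plus DMSO and 100% = medium plus DMSO without virus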); details: HEK293 RL24 IRF3 luciferase reporter, at 10 µM, stronger effect = higher value
[8] = inhibitors of poly I:C-induced TLR3 signaling, primary screen, cell-based, poly I:C stimulus, luciferase, 10K MLSCN set (AID 602277;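 active = inhibition of the reporter signal at or above 50%; inactive = inhibition below 50%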); details: HEK293-TLR3 RL24 IRF3 luciferase reporter, at 10 µM, stronger effect = higher value

Chain of Alpha-2C adrenergic receptor (Homo sapiens) (P18825 whole entry, looked up): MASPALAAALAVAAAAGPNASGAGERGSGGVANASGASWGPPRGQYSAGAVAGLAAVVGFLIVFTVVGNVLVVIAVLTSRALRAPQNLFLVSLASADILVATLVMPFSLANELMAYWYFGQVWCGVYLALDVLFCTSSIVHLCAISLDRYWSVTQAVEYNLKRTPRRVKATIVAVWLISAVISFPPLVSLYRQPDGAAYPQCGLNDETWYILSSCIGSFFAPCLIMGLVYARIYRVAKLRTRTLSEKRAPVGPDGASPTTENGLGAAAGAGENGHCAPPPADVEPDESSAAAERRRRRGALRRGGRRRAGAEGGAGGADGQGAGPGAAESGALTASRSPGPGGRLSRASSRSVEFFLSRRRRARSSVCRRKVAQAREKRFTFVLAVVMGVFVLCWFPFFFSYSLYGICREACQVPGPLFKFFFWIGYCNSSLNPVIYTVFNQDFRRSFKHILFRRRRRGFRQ
Chain of Voltage-gated potassium channel subunit beta-2 (Rattus norvegicus) (P62483 whole entry, looked up): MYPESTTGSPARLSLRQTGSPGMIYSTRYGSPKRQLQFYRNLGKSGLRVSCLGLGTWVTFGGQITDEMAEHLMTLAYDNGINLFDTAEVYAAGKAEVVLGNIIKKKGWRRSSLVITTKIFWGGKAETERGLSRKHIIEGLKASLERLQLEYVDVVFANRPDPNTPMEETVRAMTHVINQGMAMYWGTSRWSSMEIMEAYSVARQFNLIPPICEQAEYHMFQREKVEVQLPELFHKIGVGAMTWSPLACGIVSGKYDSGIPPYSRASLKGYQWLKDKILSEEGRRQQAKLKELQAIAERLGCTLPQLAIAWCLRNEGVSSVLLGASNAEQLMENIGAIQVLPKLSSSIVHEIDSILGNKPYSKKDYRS

Compound	cell count [1]	inhibition [1]	inhibition of aggregation [2]	nuclei count [2] [%]	inhibition [3]	nuclei count [3] [%]	fluorescence slope [4]	NADPH fluorescence slope [5]	slope [6]	inhibition [7]	inhibition [8]
CCCCN(CC)CCCNC(=O)CS(=O)(=O)Cc1nc(-c2cccc(OC)c2)oc1C	670	-15.1% (inactive)	-1% (inactive)	100	-24.9% (inactive)	99.7	-0.354 (inactive)	4e-05 (inactive)	0.00399 (inactive)	2.85% (inactive)	17.9% (inactive)
COc1ccc(N2CCN(c3oc(COc4ccccc4Cl)nc3C#N)CC2)cc1	451	14.6% (inactive)	5.4% (inactive)	95.5	-33.4% (inactive)	104	-0.438 (inactive)	-0.000162 (inactive)	0.00642 (inactive)	2.05% (inactive)	15.7% (inactive)
c1ccc(Cn2nnc3c(N4CCCCCC4)ncnc32)cc1	525	-4.2% (inactive)	35.8% (inactive)	76.5	-63.4% (inactive)	95.6	-0.55 (inactive)	-2.5e-05 (inactive)	0.0062 (inactive)	-20.2% (inactive)	-76.6% (inactive)
Cc1[nH]nc2c1C(=O)CCC2	639	10.7% (inactive)	27.4% (inactive)	96.1	14.9% (inactive)	95.1	-0.366 (inactive)	-3.1e-05 (inactive)	0.00524 (inactive)	-1.33% (inactive)	0.12% (inactive)
OC(CN1CCN(c2ccccc2)CC1)c1ccc2c(c1)CCN2 (configuration not stated)	604	-1.6% (inactive)	9.3% (inactive)	82.3	-60.6% (inactive)	108	-0.571 (inactive)	-2.8e-05 (inactive)	0.00657 (inactive)	6.89% (inactive)	32.4% (inactive)
COc1ccc(C)cc1NC(=O)CSc1nnnn1Cc1ccccc1	709	-1.6% (inactive)	-27.3% (inactive)	107	8.3% (inactive)	124	-0.528 (inactive)	-1.1e-05 (inactive)	0.00685 (inactive)	-7.12% (inactive)	13.4% (inactive)
Cc1cccc(C2CC(c3ccc(Br)cc3)Nc3nc(N)nn32)c1 (configuration not stated)	683	-15.7% (inactive)	-3% (inactive)	95.1	-5.8% (inactive)	105	-0.443 (inactive)	-5.3e-05 (inactive)	0.00633 (inactive)	20.8% (inactive)	25.1% (inactive)
COc1ccc(CCNc2nc(N3CCOCC3)nc(N3CCOCC3)n2)cc1OC	229	10.4% (inactive)	14.9% (inactive)	66.5	15.6% (inactive)	91.3	-0.515 (inactive)	-3.3e-05 (inactive)	0.00378 (inactive)	15.3% (inactive)	10.3% (inactive)
c1cnc2c(SCc3ccc(-c4nnco4)cc3)cccc2c1	431	11.7% (inactive)	-3.7% (inactive)	100	-23.1% (inactive)	107	-0.586 (inactive)	-4.6e-06 (inactive)	0.00482 (inactive)	-53.9% (inactive)	-92.3% (inactive)
CCOC(=O)c1[nH]c(C)c(C(=O)NCC2CCCO2)c1C (configuration not stated)	390	2.8% (inactive)	5.8% (inactive)	103	-13.6% (inactive)	86.3	-0.608 (inactive)	-7.6e-06 (inactive)	0.00577 (inactive)	8.72% (inactive)	14.8% (inactive)
COc1cc2c3c(c1)/C(=C1/SC(NC(C)=O)=NC1=O)C(=O)N3C(C)(C)C=C2C	381	-2% (inactive)	7.7% (inactive)	91.9	-35.9% (inactive)	91	-0.467 (inactive)	-2e-05 (inactive)	0.00288 (inactive)	18% (inactive)	16.3% (inactive)
COc1cccc(-c2nnc(NC(=O)c3ccccc3Br)o2)c1	718	-6.9% (inactive)	-5.7% (inactive)	110	-17.4% (inactive)	117	-0.421 (inactive)	-3.3e-05 (inactive)	0.00691 (inactive)	4.13% (inactive)	17.2% (inactive)
Cc1ccc(C2Nc3ccccc3-c3nc4ccccc4n32)o1 (configuration not stated)	741	6.8% (inactive)	3.8% (inactive)	88.4	-26.5% (inactive)	80.6	-0.475 (inactive)	-2.2e-05 (inactive)	0.00364 (inactive)	-46.2% (inactive)	-110% (inactive)
CCOc1cc(C(=O)NCc2ccncc2)cc(OCC)c1OCC	596	1.6% (inactive)	3.9% (inactive)	100	-121% (inactive)	114	-0.407 (inactive)	-4.6e-05 (inactive)	0.00658 (inactive)	7.46% (inactive)	18.3% (inactive)
CC(C)Cn1c(N)c(C(=O)NCCN2CCOCC2)c2nc3ccccc3nc21	440	-2.8% (inactive)	-15.6% (inactive)	101	-37.1% (inactive)	81.3	-0.0147 (inactive)	-9e-06 (inactive)	0.00559 (inactive)	19.1% (inactive)	19.8% (inactive)
CC(=O)Nc1ccc(S(=O)(=O)NCC(C)NS(=O)(=O)c2ccc(NC(C)=O)cc2)cc1 (configuration not stated)	572	-9.7% (inactive)	18.1% (inactive)	76	-204% (inactive)	95.1	-0.442 (inactive)	4.4e-05 (inactive)	0.0079 (inactive)	-11.9% (inactive)	-13.4% (inactive)
Cc1ccccc1NC(=O)C1CC(=O)N(c2ccccc2F)C1 (configuration not stated)	238	-0.6% (inactive)	30.3% (inactive)	77	-56.9% (inactive)	97.7	-0.462 (inactive)	-3.8e-05 (inactive)	0.00686 (inactive)	0.893% (inactive)	28.8% (inactive)
CCCCOC(=O)CN1C(=O)c2ccc(C(=O)OCCCC)cc2C1=O	619	-4.1% (inactive)	-4.5% (inactive)	36.7	-48.1% (inactive)	88.2	-0.486 (inactive)	-2.2e-05 (inactive)	0.00602 (inactive)	-2.49% (inactive)	26% (inactive)
Cc1oc(-c2ccc(Cl)cc2)nc1CS(=O)CC(=O)NCCCN(C)C1CCCCC1 (configuration not stated)	584	3.8% (inactive)	-6.2% (inactive)	94.6	-47% (inactive)	127	-0.603 (inactive)	1.3e-05 (inactive)	0.00462 (inactive)	15.7% (inactive)	30.4% (inactive)
Cn1c(SCC(N)=O)nnc1C1CCN(C(=O)NCc2ccccc2)CC1	325	6.8% (inactive)	-6.1% (inactive)	99.8	-74.7% (inactive)	108	-0.385 (inactive)	-5.9e-05 (inactive)	0.00348 (inactive)	5.51% (inactive)	21.8% (inactive)
CCOc1ccccc1NC(=O)CSc1nnc2c(CC)c(C)nc(N)n12	340	-6.8% (inactive)	1.5% (inactive)	99.1	9.7% (inactive)	92.7	-0.305 (inactive)	-4e-05 (inactive)	0.00576 (inactive)	-6.38% (inactive)	98.4% (active)
COCc1[nH]nc2c1C(c1cc(OC)c(O)c(OC)c1)C(C#N)=C(N)O2 (configuration not stated)	397	-1.6% (inactive)	-17% (inactive)	115	-26.1% (inactive)	117	-0.502 (inactive)	-4.1e-05 (inactive)	0.0049 (inactive)	17.4% (inactive)	21.1% (inactive)
CCNc1nc(N2CCOCC2)nc(N(c2ccccc2)c2ccccc2)n1	324	8.2% (inactive)	-29.1% (inactive)	93.3	-3.9% (inactive)	101	-0.388 (inactive)	-5.9e-05 (inactive)	0.00355 (inactive)	9.87% (inactive)	28.5% (inactive)
CCN(C(=O)COC(=O)c1cc(C)n(-c2ccc(F)cc2)c1C)C1CCS(=O)(=O)C1 (configuration not stated)	496	-3.4% (inactive)	-3.9% (inactive)	114	-35.5% (inactive)	115	-0.537 (inactive)	3.5e-06 (inactive)	0.00451 (inactive)	13.2% (inactive)	13% (inactive)
CCCCOC(=O)n1c(SCC(=O)N(CC)CC)nc2ccccc21	307	5.3% (inactive)	1.4% (inactive)	107	10% (inactive)	106	-0.585 (inactive)	-3.7e-07 (inactive)	0.00671 (inactive)	-15.8% (inactive)	-54.6% (inactive)
CC(=O)Nc1ccc(S(=O)(=O)NCC2CCC(C(=O)NCCCN3CCCC3=O)CC2)cc1 (configuration not stated)	318	-0.8% (inactive)	5.9% (inactive)	112	-15.4% (inactive)	106	-0.484 (inactive)	-3.3e-05 (inactive)	0.00457 (inactive)	20.7% (inactive)	19.4% (inactive)
O=C1c2ccccc2C(=O)N1CCC(=O)N1CCc2ccccc21	359	5.9% (inactive)	22.4% (inactive)	92.8	-71.6% (inactive)	109	-0.393 (inactive)	-2.1e-05 (inactive)	0.005 (inactive)	-1.4% (inactive)	-26.2% (inactive)
